Where a name gives a salt, the structure may show the parent alone. ± gives the standard deviation of the averaged measurements.
Key:
Experiment in all cases: growth (OD600 after 10 h); higher = more growth (less inhibition)
[1] = system: E. coli TESEC Alr+ wild-type control; conditions: compound 0.1 mM; raw OD600 reference: median of DMSO wells 0.241, cell-free background 0.041
Procedure: (§1)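 TESEC Mtb Alr E. coli, or the Alr+ wild-type control, in 384-well plates with Prestwick library compounds at 0.1 mM and 1% DMSO, across arabinose induction levels of 1E3 to 1E7 nM. Growth is read as OD600 after 10 h at 37 °C in triplicate biological replicates.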

E. coli TESEC Mtb Alr [2] = conditions: compound 0.1 mM
Procedure: as §1

E. coli TESEC Mtb Asd = conditions: compound 0.1 mM
Procedure: (§2)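 TESEC E. coli strains in which the native enzyme is deleted and replaced by arabinose-inducible Mtb Asd, DapB, CysH or TrpD, each grown in its selective medium. Strains were screened against the Prestwick library at 0.1 mM and 1% DMSO in 384-well format at low and high arabinose induction. Growth is read as OD600 after 10 h in triplicate.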

E. coli TESEC Mtb DapB = conditions: compound 0.1 mM
Procedure: as §2

E. coli TESEC Mtb Alr [3] = conditions: compound 0.1 mM; remark: listed apart in the source
Procedure: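 TESEC Mtb Alr E. coli (ΔaraC ΔtolC ΔentC Δalr ΔdadX, arabinose-inducible Mtb Alr) or the Alr+ wild-type control strain, grown in defined M9-fructose medium without D-alanine in 96-well plates with Prestwick library compounds at 0.1 mM and 1% DMSO. Low Alr induction is 0.1 µM arabinose and high induction is 10 mM arabinose.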

[4] = arabinose 1000 nM, raw OD600 reference: median of DMSO wells 0.294, cell-free background 0.041
[5] = arabinose 10000 nM, raw OD600 reference: median of DMSO wells 0.264, cell-free background 0.041
[6] = arabinose 100000 nM, raw OD600 reference: median of DMSO wells 0.201, cell-free background 0.041
[7] = arabinose 1000000 nM, raw OD600 reference: median of DMSO wells 0.193, cell-free background 0.041
[8] = arabinose 10000000 nM, raw OD600 reference: median of DMSO wells 0.146, cell-free background 0.041
[9] = arabinose induction (level): High, raw OD600 reference: median of DMSO wells 0.331, cell-free background 0.041
[10] = arabinose induction (level): Low, raw OD600 reference: median of DMSO wells 0.417, cell-free background 0.041
[11] = arabinose induction (level): High, raw OD600 reference: median of DMSO wells […], cell-free background 0.041
[12] = arabinose induction (level): Low, raw OD600 reference: median of DMSO wells 0.227, cell-free background 0.041
[13] = arabinose 100 nM, raw OD600 reference: median of DMSO wells 0.413, cell-free background 0.052
[14] = arabinose 10000000 nM, raw OD600 reference: median of DMSO wells […], cell-free background 0.052

Compound	growth [1]	growth (E. coli TESEC Mtb Alr [2]; [4])	growth (E. coli TESEC Mtb Alr [2]; [5])	growth (E. coli TESEC Mtb Alr [2]; [6])	growth (E. coli TESEC Mtb Alr [2]; [7])	growth (E. coli TESEC Mtb Alr [2]; [8])	growth (E. coli TESEC Mtb Asd; [9])	growth (E. coli TESEC Mtb Asd; [10])	growth (E. coli TESEC Mtb DapB; [11])	growth (E. coli TESEC Mtb DapB; [12])	growth (E. coli TESEC Mtb Alr [3]; [13])	growth (E. coli TESEC Mtb Alr [3]; [14])
Nc1c2c(nc3ccccc13)CCCC2 [Tacrine hydrochloride]	0.22 ± 0.0053	0.263 ± 0.012	0.248 ± 0.0067	0.214 ± 0.042	0.149 ± 0.014	0.168 ± 0.007	0.242 ± 0.052	0.316 ± 0.076	0.222 ± 0.024	0.228 ± 0.014	0.41 ± 0.01	0.37 ± 0.017
CN1CCN(CC(=O)N2c3ccccc3C(=O)Nc3cccnc32)CC1 [Pirenzepine dihydrochloride]	0.242 ± 0.0032	0.269 ± 0.049	0.268 ± 0.013	0.193 ± 0.0071	0.177 ± 0.0037	0.148 ± 0.0028	0.28 ± 0.051	0.418 ± 0.034	0.19 ± 0.013	0.253 ± 0.038	0.4155 ± 0.0034	0.334 ± 0.019
CC(Oc1ccccc1)C(=O)N[C@@H]1C(=O)N2[C@@H]1SC(C)(C)[C@@H]2C(=O)O (some centres undefined) [Phenethicillin potassium salt]	0.267 ± 0.018	0.311 ± 0.019	0.266 ± 0.0071	0.223 ± 0.018	0.19 ± 0.006	0.139 ± 0.0076	0.306 ± 0.05	0.438 ± 0.011	0.226 ± 0.0034	0.249 ± 0.02	0.398 ± 0.0069	0.367 ± 0.0061
C=CCOc1ccccc1OCC(O)CNC(C)C (centres undefined) [Oxprenolol hydrochloride]	0.2186 ± 0.001	0.281 ± 0.0082	0.271 ± 0.0046	0.1983 ± 0.00078	0.208 ± 0.023	0.141 ± 0.0071	0.332 ± 0.062	0.368 ± 0.013	0.204 ± 0.0052	0.225 ± 0.031	0.414 ± 0.0042	0.357 ± 0.0083
CC(C)OC(=O)CCC/C=C\C[C@@H]1[C@@H](CC[C@@H](O)CCc2ccccc2)[C@H](O)C[C@@H]1O [Latanoprost]	0.0604 ± 0.0021	0.05 ± 0.0017	0.0396 ± 0.0001	0.0525 ± 0.00065	0.04007 ± 0.00012	0.0545 ± 0.0034	0.0525 ± 0.0016	0.05293 ± 0.00021	0.0594 ± 0.0031	0.0554 ± 0.0022	0.314 ± 0.037	0.0658 ± 0.011
c1ccc(CN(CC2=NCCN2)c2ccccc2)cc1 [Antazoline hydrochloride]	0.2355 ± 0.0022	0.279 ± 0.02	0.254 ± 0.0091	0.194 ± 0.021	0.167 ± 0.0018	0.14 ± 0.0039	0.355 ± 0.017	0.441 ± 0.017	0.185 ± 0.01	0.225 ± 0.043	0.412 ± 0.0059	0.364 ± 0.015
CC[C@H]1OC(=O)C[C@@H](O)[C@H](C)[C@@H](O[C@@H]2O[C@H](C)[C@@H](O[C@H]3C[C@@](C)(O)[C@@H](O)[C@H](C)O3)[C@H](N(C)C)[C@H]2O)[C@@H](CC=O)C[C@@H](C)C(=O)/C=C/C(C)=C/[C@@H]1CO[C@@H]1O[C@H](C)[C@@H](O)[C@@H](OC)[C@H]1OC [Tylosin]	0.04133 ± 5.8e-05	0.0588 ± 0.0023	0.0397 ± 0.00017	0.0503 ± 0.0012	0.03953 ± 0.00032	0.0429 ± 0.0013	0.0667 ± 0.004	0.0597 ± 0.0035	0.0739 ± 0.0012	0.0754 ± 0.0056	0.249 ± 0.12	0.0521 ± 0.00046
Cc1c(NC(=O)c2cccnc2)c(=O)n(-c2ccccc2)n1C [Nifenazone]	0.251 ± 0.0067	0.305 ± 0.0092	0.27 ± 0.0045	0.212 ± 0.024	0.183 ± 0.0036	0.1554 ± 0.001	0.309 ± 0.066	0.411 ± 0.1	0.192 ± 0.0073	0.262 ± 0.065	0.413 ± 0.017	0.339 ± 0.011
COC1=C(OC)C(=O)C(CCCCCCCCCCO)=C(C)C1=O [Idebenone]	0.0426 ± 0.0005	0.0428 ± 0.0023	0.0413 ± 0.00026	0.0466 ± 0.0041	0.04233 ± 0.0004	0.0482 ± 0.0015	0.0516 ± 0.0016	0.0501 ± 0.0007	0.0884 ± 0.057	0.066 ± 0.0091	0.139 ± 0.087	0.0513 ± 0.001
Cc1cccn2c(=O)c(-c3nnn[nH]3)cnc12 [Pemirolast potassium]	0.218 ± 0.011	0.268 ± 0.011	0.2352 ± 0.0021	0.151 ± 0.0021	0.148 ± 0.0043	0.125 ± 0.0032	0.284 ± 0.1	0.371 ± 0.089	0.212 ± 0.028	0.223 ± 0.014	0.421 ± 0.012	0.311 ± 0.014
COC(=O)[C@H](c1ccccc1Cl)N1CCc2sccc2C1 [Clopidogrel]	0.0938 ± 0.0032	0.0873 ± 0.0047	0.0411 ± 0.0013	0.0991 ± 0.004	0.0439 ± 0.00078	0.0663 ± 0.00069	0.158 ± 0.014	0.128 ± 0.0029	0.153 ± 0.015	0.159 ± 0.012	0.38 ± 0.016	0.0754 ± 0.014
OCCN1CCN(CC/C=C2/c3ccccc3Sc3ccc(Cl)cc32)CC1 [Zuclopenthixol dihydrochloride]	0.0505 ± 0.0052	0.257 ± 0.0079	0.176 ± 0.005	0.1981 ± 0.0017	0.0779 ± 0.0011	0.14 ± 0.0078	0.205 ± 0.043	0.215 ± 0.011	0.179 ± 0.029	0.186 ± 0.038	0.156 ± 0.19	0.0523 ± 0.0015
CC(C)(C)NCC(O)c1ccc(O)c(CO)c1 (centres undefined) [Salbutamol]	0.241 ± 0.0029	0.285 ± 0.015	0.271 ± 0.0082	0.192 ± 0.0026	0.183 ± 0.0057	0.137 ± 0.0049	0.318 ± 0.067	0.436 ± 0.032	0.215 ± 0.015	0.233 ± 0.028	0.43 ± 0.0098	0.383 ± 0.017
C[C@]12CC[C@@H]3c4ccc(OS(=O)(=O)O)cc4CC[C@H]3[C@@H]1CCC2=O [Estropipate]	0.229 ± 0.0082	0.277 ± 0.011	0.251 ± 0.0064	0.177 ± 0.011	0.151 ± 0.011	0.127 ± 0.0018	0.301 ± 0.023	0.413 ± 0.039	0.194 ± 0.016	0.195 ± 0.013	0.41 ± 0.0049	0.267 ± 0.0063
CC(C)[N+](C)(CCOC(=O)C1c2ccccc2Oc2ccccc21)C(C)C [Propantheline bromide]	0.169 ± 0.0072	0.231 ± 0.025	0.269 ± 0.0034	0.155 ± 0.0034	0.153 ± 0.0025	0.132 ± 0.0019	0.233 ± 0.051	0.417 ± 0.047	0.156 ± 0.011	0.17 ± 0.0089	0.406 ± 0.011	0.32773 ± 0.00025
OCCN(CCO)c1nc(N2CCCCC2)c2nc(N(CCO)CCO)nc(N3CCCCC3)c2n1 [Dipyridamole]	0.0642 ± 0.0085	0.0575 ± 0.0086	0.0482 ± 0.0011	0.0725 ± 0.015	0.05417 ± 0.00046	0.135 ± 0.016	0.079 ± 0.002	0.0913 ± 0.034	0.195 ± 0.035	0.205 ± 0.033	0.068 ± 0.006	0.0709 ± 0.0012
O=C1NCN(c2ccccc2)C12CCN(CCCC(c1ccc(F)cc1)c1ccc(F)cc1)CC2 [Fluspirilen]	0.0416 ± 0.0009	0.044 ± 0.0032	0.0402 ± 0.00092	0.0775 ± 0.0044	0.0438 ± 0.0018	0.0681 ± 0.0024	0.0816 ± 0.034	0.0703 ± 0.0098	0.167 ± 0.014	0.19 ± 0.021	0.0516 ± 0.00059	0.0605 ± 0.008

— the supplement of paper PMC9262897, “Low-cost anti-mycobacterial drug discovery using engineered E. coli” (Nature Communications, 2022)
